# The supplement of paper PMC6555819
# Test system: VDR:RXRa (NR concentration 270 nM, RXRa partner concentration 90 nM)
# Assay: PBM binding z-score (relative to random genomic background probes); higher = stronger binding; sequences stand for … in GC…GCGATTGACAGCGTAGAATGAAGG
# Protocol: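 Protein-binding microarray (Agilent 4x180K custom design, double-stranded 60-nt probes: 5' GC cap, 34-nt variable region, 24-nt constant primer region; full probe sequence given). Purified or IVT nuclear receptor:RXRα heterodimers (3:1 NR:RXRα, mostly 270:90 nM) or homodimers were incubated for 1 h in PBS with 2% milk and no ligand, then detected with Alexa488 antibodies. Fluorescence from o1-orientation probes (~5 replicates averaged) was converted to z-scores against 500 random hg19 background probes. Variable regions are seed direct-repeat (DR0–DR5) sites, all their single-nucleotide variants and half-site ablations.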
row,Sequence,PBM binding z-score
1,ACTAGCAGGGCAAGGGTCACTCAAGATTAGTCCG,2.95
2,GTACCAAGGTGAATGGGTCGTTGATGAGTAGGCG,1.06
3,CGTCAAAGTTCAACGAAGGTAACGTAAAGCACGC,4.39
4,CCTACTGGGCCAAAAAGGTCATTAATGCCGATAA,4.53
5,CAAACTAGGTCAAGGTCAAAATCGGTTTGTGCCA,4.7
6,ATCTCTAGGTAAAAGTTCAGTTAATCCCGAGGAT,1.44
7,TCTGCTATGTCAGTTGGTCAGCTAACGAGCTGCC,-0.176
8,CATACAGGGTCAGCTATGCCAGAGTAGGGACGGC,2.78
9,CGTCCAAGGTCAGCAGGACAGTGAAAGCGACGTG,2.42
10,AATACAGGTTCATCGTAGGCCAGAGTACGCACAG,4.6
11,ATCGAAAGGTCGACGATGTGAGTATACACCGTTT,2.51
12,CGTCCAAGGTCAAAGGTCAGTCAAGAGATGACGG,6.84
13,GCTATTAGTTGCAAGGGCAACCGAATGATTCTCG,0.134
14,TATCCTAGGTCATGCGGGCCAGTATAGTGTCGGC,3.5
15,GATACAGGGTCAGCTAGAGGCCAGACTATGGAAA,3.23
16,GCGACTGAGGCAAAGCAGGTTACCATAAGGTTGG,-0.292
17,CGAACTAGGTCATCCAGGAGAGTGAATACATTGA,2.35
18,ATCTCTAGGTAAAGATATTTCAGTGAATGCAAAT,0.441
19,ACTAGTTGGTCAGCTGAGGCCACACACAATTCGG,0.307
20,ATATGTACGTTATCGGGTCATTCAGTTTGCGCAT,5.03

row,Sequence,PBM binding z-score
1,CCTACTGGGCCACGAACGGTCATTGATTCAGTGA,-0.227
2,TCTAGTAGGCCAGAGGGTCACTCAAGAGGTACGG,1.91
3,GCTCGGAGGACAAGGTCAAAGCTTTGTCCGTAGA,3.38
4,GATACAGGGTCAAGCCCAGAGTACGCGTATTGAT,4.5
5,AACTCTAGGTAACAAGTTCAGTGAAAGAGAGGAC,1.61
6,CGAACGAGTGCATGAGTTGATAGCAAATGCCGAT,1.58
7,ACTACAGGGTCATCGTAGGCCAGAGTACGCACAG,5.05
8,GCTTACTGGTCAAAGGTTATAGCATGAATAGAAT,2.42
9,AGAATGAGGTTAACATCAGGGAAACAGAATACAT,1.75
10,CGTACAAGGTCAGCAGGTCAGTGAAAGCGACGTG,4.16
11,TGAATGAGGTTAAAGATCAGGGATCGTGGCGTCG,1.85
12,TTACCAATGTGAAGGTCGTTGATCCCTCTGTAGA,1.17
13,GCTAGTTGGTCAGTAAAAGATCACACACCGGTCG,-0.204
14,TGGAGTAGGTTACCAATGGGGCATTCAGCTTTCT,0.293
15,AGTCAACGTTCAGGACGAGGTAACGTAAAGCACG,-0.317
16,ACTATTAGTTTAGACGAGGGCAACCGATAGGTTG,0.8
17,ACAGACAGGTGATGAGGGTAACTCAGGCTATCAT,0.16
18,ATCTCTAGGTAAGCAAGTTCAGTGAATGCCGAAC,3.03
19,TAGCCTAGGTCATGGGCCACTATACCACGCGAAC,2.22
20,TCATATAGGTAAACAAGTGAAAGTCCGTAAGTTA,1.09
